# Laboratory results taken from PubChem BioAssay AID1345085 (National Center for Advancing Translational Sciences (NCATS), 2018).
# Inconclusive results are not listed. Activity calls are given as the source filed them. The call rests on the fitted dose curve; in most records, active means well fitted cell-killing curve with a large enough effect; inconclusive means small, poorly fitted or top-dose-only effect, or effect the other way; inactive means no such curve, though single readings can be large or run the other way.
# System: PA-1
# Experiment: Confirmatory qHTS for gynecologic anti-cancer compounds from libraries of approved drugs and bioactive compounds; further: nearly all actives have a fitted effect of over 55% in size
# Settings: gynecologic cancer cell panel viability, ATPlite luminescence, 48 h; series mostly up to 57.6 µM
# In short: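 ATPlite luminescence read-out of cell viability; IC50 from 11-point 1:3 titrations, 57.5 uM to 0.977 nM, 48 h compound exposure at 37 C, 5% CO2. Cells seeded at 1,000/well 16 h before dosing.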
# Potency means the concentration at half of the fitted maximal effect.
row,SMILES,Potency
1,CCCC(Nc1nc(-c2ccc(NC(=O)NCC)c(OC)c2)ncc1C)c1cccnc1 (centres undefined),0.137 µM (active)
2,CNC1CCC(N(Cc2cccc(-c3ccncc3)c2)C(=O)c2sc3ccccc3c2Cl)CC1 (centres undefined),24.3 µM (active)
3,c1cc(N[C@@H]2CCNC2)nc(-c2cnc3ccc(-c4cn[nH]c4)cn23)c1,1.72 µM (active)
4,Cc1cnc(CNC(=O)c2c(=O)c3ccc(N4CCCN(C)CC4)nc3n3c2sc2ccccc23)cn1,1.11 µM (active)
5,CC[C@]1(O)C[C@@H]2CN(CCc3c([nH]c4ccccc34)[C@@](C(=O)OC)(c3cc4c(cc3OC)N(C)[C@H]3[C@@](O)(C(=O)OC)[C@H](OC(C)=O)[C@]5(CC)C=CCN6CC[C@]43[C@@H]65)C2)C1,0.109 µM (active)
6,CN(C)CC/C=C1\c2ccccc2COc2ccccc21,inactive
7,COC(C(=O)N1Cc2[nH]nc(NC(=O)c3ccc(N4CCN(C)CC4)cc3)c2C1)c1ccccc1 (centres undefined),7.69 µM (active)
8,O=c1[nH]c(=O)n([C@H]2C[C@H](O)[C@@H](CO)O2)cc1Br,inactive
9,CCN(CC)CCCC(C)Nc1c2ccc(Cl)cc2nc2ccc(OC)cc12 (centres undefined),27.3 µM (active)
10,CCn1c(-c2nonc2N)nc2c(C#CC(C)(C)O)ncc(OCC3CCCNC3)c21 (centres undefined),7.69 µM (active)
11,COc1ccc(OC)c(-c2nnc3ccc(-c4ccc(OC)c(O[C@@H]5CCOC5)c4)nn23)c1,5.44 µM (active)
12,CC(C)Oc1ccc(C(=O)NC(CNC(=O)CN(C)C)Cc2ccc(-c3cn4cccc(C(C)O)c4n3)cc2)cc1Cl (centres undefined),0.243 µM (active)
13,COc1cc(Nc2ncc(F)c(Nc3ccc4c(n3)N(COP(=O)(O)O)C(=O)C(C)(C)O4)n2)cc(OC)c1OC,9.68 µM (active)
14,CNCc1ccc(-c2[nH]c3cc(F)cc4c3c2CCNC4=O)cc1,19.3 µM (active)
15,Nc1ccc(-c2ccc3ncc4ccc(=O)n(-c5cccc(C(F)(F)F)c5)c4c3c2)cn1,0.863 µM (active)
16,Cc1cnc(Nc2cccc(CN3CCOCC3)c2)nc1Nc1cccc(S(=O)(=O)NC(C)(C)C)c1,3.85 µM (active)
17,COc1cc(Nc2c(C#N)cnc3cc(OCCCN4CCN(C)CC4)c(OC)cc23)c(Cl)cc1Cl,13.7 µM (active)
18,NS(=O)(=O)OC[C@@H]1C[C@@H](n2ccc3c(N[C@H]4CCc5ccccc54)ncnc32)C[C@@H]1O,0.685 µM (active)
19,COc1cc(N2CCC(N)CC2)ccc1Nc1ncc(Cl)c(-c2c[nH]c3ccccc23)n1,19.3 µM (active)
20,N#CC1(c2cccc(C(=O)Nc3cc(Oc4ccc5nc(NC(=O)C6CC6)sc5n4)ccc3F)c2Cl)CC1,8.63 µM (active)

row,SMILES,Potency
1,CCC1C(=O)N(C)c2cnc(Nc3ccc(C(=O)NC4CCC(N5CCN(CC6CC6)CC5)CC4)cc3OC)nc2N1C(C)C (centres undefined),0.0769 µM (active)
2,CC(C)Nc1cc(-c2c[nH]c(C(=O)N[C@H](CO)c3cccc(Cl)c3)c2)c(Cl)cn1,6.11 µM (active)
3,COc1ccccc1N1CCN(CC(O)COc2cccc3ccccc23)CC1 (centres undefined),inactive
4,COc1cc2c(cc1-c1c(C)noc1C)ncc1[nH]c(=O)n(C(C)c3ccccn3)c12 (centres undefined),2.17 µM (active)
5,O=c1[nH]c(=O)n([C@H]2C[C@H](O)[C@@H](CO)O2)cc1C(F)(F)F,1.93 µM (active)
6,Cc1nc(NC(=O)N2CCCC2C(N)=O)sc1-c1csc(C(C)(C)C)n1 (centres undefined),27.3 µM (active)
7,COc1cc(N2CCC(N3CCN(C)CC3)CC2)ccc1Nc1ncc(Cl)c(Nc2ccccc2S(=O)(=O)C(C)C)n1,3.43 µM (active)
8,C[C@]12CCC(=O)C=C1[C@@H]1C[C@@H]1[C@H]1[C@@H]3[C@@H]4C[C@@H]4[C@@]4(CCC(=O)O4)[C@@]3(C)CC[C@@H]12,inactive
9,CCC1C(=O)N(C)c2cnc(Nc3ccc(C(=O)NC4CCN(C)CC4)cc3OC)nc2N1C1CCCC1 (centres undefined),0.0432 µM (active)
10,CC1=C(CO)C(=O)O[C@@H]([C@@H](C)[C@H]2CC[C@H]3[C@@H]4C[C@H]5O[C@]56[C@@H](O)C=CC(=O)[C@]6(C)[C@H]4CC[C@]23C)C1,1.68 µM (active)
11,CC(C)[C@@H](CS(=O)(=O)C(C)C)N1C(=O)[C@@](C)(CC(=O)O)C[C@H](c2cccc(Cl)c2)[C@H]1c1ccc(Cl)cc1,2.43 µM (active)
12,Cc1ccc(C(N)=O)cc1Nc1nccc(-c2cn(C(C)C)c3cnccc23)n1,1.37 µM (active)
13,CC(=O)NCC(=O)N1C2CCC1c1cc(Nc3ncc(C(F)(F)F)c(NC4CCC4)n3)ccc12 (centres undefined),0.685 µM (active)
14,Cn1c(=O)c(F)c(Nc2ccc(I)cc2F)c2c(=O)n(CC(O)CO)cnc21 (centres undefined),2.17 µM (active)
15,CC[C@]1(O)C[C@H]2CN(CCc3c([nH]c4ccccc34)[C@@](C(=O)OC)(c3cc4c(cc3OC)N(C=O)[C@H]3[C@@](O)(C(=O)OC)[C@H](OC(C)=O)[C@]5(CC)C=CCN6CC[C@]43[C@@H]65)C2)C1,0.172 µM (active)
16,Cc1ccn(-c2ccc(-c3ncco3)cc2)c(=O)c1-c1ccc2nc(N)ncc2c1,27.3 µM (active)
17,COCCOc1nc(-c2ccc(Cl)c(Cl)c2)n(-c2ccc(NC(=O)CCl)cc2)n1,8.63 µM (active)
18,NC(=O)c1ccc2nc(-c3ccc(Oc4ccc(Cl)cc4)cc3)[nH]c2c1,6.85 µM (active)
19,Cn1cc(-c2[nH]c3cc(NC(=O)[C@H](N)C4CCCCC4)cc4c3c2C=NNC4=O)cn1,8.63 µM (active)
